Measured values: publication PMC9911399, “Two distinct binding modes provide the RNA-binding protein RbFox with extraordinary sequence specificity”
Residue numbers refer to the chain shown, from its start. The full ranking holds about 16,000 sequences; the median of “ka relative to ugcaugu” is about 0.096, and the highest 2% start at about 0.35. What follows is part of a selection rich in the highest values, with near analogues and random picks from the rest.

T1: RBFOX1 RRM RbFoxmut (Fox-RRM*) (Homo sapiens, UniProt Q9NWB1 109-208, R118D;E147R;N151S;E152T)
T1 sequence: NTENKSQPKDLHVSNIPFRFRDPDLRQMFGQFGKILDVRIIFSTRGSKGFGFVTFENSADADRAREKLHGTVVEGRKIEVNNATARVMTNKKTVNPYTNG

B1: GUAUAUG (DNA:RNA)
RNA: GGGAGACCGGAAUUCAGAUUGUCCGUAUAUGUUAAAUCCCGUCGUAGCCACCA
DNA 1: CAATCTGAATTCCGGTCTCCC
DNA 2: TGGTGGCTACGACGGGATT
B2: GGAUAUG (DNA:RNA)
RNA: B1 RNA with U26G
DNA 1: CAATCTGAATTCCGGTCTCCC
DNA 2: TGGTGGCTACGACGGGATT
B3: GGGAUUG (DNA:RNA)
RNA: B1 RNA with U26G, A27G, U28A, A29U
DNA 1: CAATCTGAATTCCGGTCTCCC
DNA 2: TGGTGGCTACGACGGGATT
B4: CGGAUCG (DNA:RNA)
RNA: B1 RNA with G25C, U26G, A27G, U28A, A29U, U30C
DNA 1: CAATCTGAATTCCGGTCTCCC
DNA 2: TGGTGGCTACGACGGGATT
B5: CGAUCGU (DNA:RNA)
RNA: B1 RNA with G25C, U26G, A29C, U30G, G31U
DNA 1: CAATCTGAATTCCGGTCTCCC
DNA 2: TGGTGGCTACGACGGGATT
B6: CGAUAUG (DNA:RNA)
RNA: B1 RNA with G25C, U26G
DNA 1: CAATCTGAATTCCGGTCTCCC
DNA 2: TGGTGGCTACGACGGGATT
B7: GGGAUCG (DNA:RNA)
RNA: B1 RNA with U26G, A27G, U28A, A29U, U30C
DNA 1: CAATCTGAATTCCGGTCTCCC
DNA 2: TGGTGGCTACGACGGGATT
B8: AGAUCGU (DNA:RNA)
RNA: B1 RNA with G25A, U26G, A29C, U30G, G31U
DNA 1: CAATCTGAATTCCGGTCTCCC
DNA 2: TGGTGGCTACGACGGGATT
B9: GGAUCGU (DNA:RNA)
RNA: B1 RNA with U26G, A29C, U30G, G31U
DNA 1: CAATCTGAATTCCGGTCTCCC
DNA 2: TGGTGGCTACGACGGGATT
B10: GUGAGUC (DNA:RNA)
RNA: B1 RNA with A27G, U28A, A29G, G31C
DNA 1: CAATCTGAATTCCGGTCTCCC
DNA 2: TGGTGGCTACGACGGGATT
B11: UUCUCUG (DNA:RNA)
RNA: B1 RNA with G25U, A27C, A29C
DNA 1: CAATCTGAATTCCGGTCTCCC
DNA 2: TGGTGGCTACGACGGGATT
B12: UUAUUAA (DNA:RNA)
RNA: B1 RNA with G25U, A29U, U30A, G31A
DNA 1: CAATCTGAATTCCGGTCTCCC
DNA 2: TGGTGGCTACGACGGGATT
B13: UCGAGUG (DNA:RNA)
RNA: B1 RNA with G25U, U26C, A27G, U28A, A29G
DNA 1: CAATCTGAATTCCGGTCTCCC
DNA 2: TGGTGGCTACGACGGGATT
B14: CUUGCGU (DNA:RNA)
RNA: B1 RNA with G25C, A27U, U28G, A29C, U30G, G31U
DNA 1: CAATCTGAATTCCGGTCTCCC
DNA 2: TGGTGGCTACGACGGGATT
B15: AGCACGA (DNA:RNA)
RNA: GGGAGACCGGAAUUCAGAUUGUCCAGCACGAUUAAAUCCCGUCGUAGCCACCA
DNA 1: CAATCTGAATTCCGGTCTCCC
DNA 2: TGGTGGCTACGACGGGATT
B16: CCCCUGC (DNA:RNA)
RNA: B15 RNA with A25C, G26C, A28C, C29U, A31C
DNA 1: CAATCTGAATTCCGGTCTCCC
DNA 2: TGGTGGCTACGACGGGATT
B17: UGCUGCU (DNA:RNA)
RNA: B15 RNA with A25U, A28U, C29G, G30C, A31U
DNA 1: CAATCTGAATTCCGGTCTCCC
DNA 2: TGGTGGCTACGACGGGATT
B18: UGCUUGC (DNA:RNA)
RNA: B15 RNA with A25U, A28U, C29U, A31C
DNA 1: CAATCTGAATTCCGGTCTCCC
DNA 2: TGGTGGCTACGACGGGATT
B19: CUGCUGC (DNA:RNA)
RNA: B15 RNA with A25C, G26U, C27G, A28C, C29U, A31C
DNA 1: CAATCTGAATTCCGGTCTCCC
DNA 2: TGGTGGCTACGACGGGATT
B20: CUGCUUG (DNA:RNA)
RNA: B1 RNA with G25C, A27G, U28C, A29U
DNA 1: CAATCTGAATTCCGGTCTCCC
DNA 2: TGGTGGCTACGACGGGATT
B21: UGCUUGU (DNA:RNA)
RNA: B15 RNA with A25U, A28U, C29U, A31U
DNA 1: CAATCTGAATTCCGGTCTCCC
DNA 2: TGGTGGCTACGACGGGATT

target: T1, RBFOX1 RRM RbFoxmut (Fox-RRM*); test: EMSA; HiTS-Eq, 1 nM pool, 10 min; buffer printed only for the single-RNA assays: 10 mM Tris pH 7.5, 150 mM NaCl, 3.4 mM EDTA, 0.001% NP-40, 30 C; conditions: tags: His6 N-terminal (pET28a); label: 5' 32P
How it was run: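 Relative association constants, normalised to the cognate motif, were derived by comparing read counts of each RNA species with those of the control reaction. The RNA sequenced was the free fraction, separated by 8% native PAGE after a 10 min equilibration in 50 µL of 1 nM 5′-radiolabelled RNA (7 randomized nucleotides) with increasing concentrations of purified wild-type or mutant RbFox RRM.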

Row | Binder | binding signal
1 | B1 | 0.199 KA relative to UGCAUGU
2 | B2 | 0.496 KA relative to UGCAUGU
3 | B3 | 0.282 KA relative to UGCAUGU
4 | B4 | 0.331 KA relative to UGCAUGU
5 | B5 | 0.118 KA relative to UGCAUGU
6 | B6 | 0.159 KA relative to UGCAUGU
7 | B7 | 0.369 KA relative to UGCAUGU
8 | B8 | 0.105 KA relative to UGCAUGU
9 | B9 | 0.354 KA relative to UGCAUGU
10 | B10 | 0.138 KA relative to UGCAUGU
11 | B11 | 0.0908 KA relative to UGCAUGU
12 | B12 | 0.0751 KA relative to UGCAUGU
13 | B13 | 0.167 KA relative to UGCAUGU
14 | B14 | 0.154 KA relative to UGCAUGU
15 | B15 | 0.141 KA relative to UGCAUGU
16 | B16 | 0.0955 KA relative to UGCAUGU
17 | B17 | 0.12 KA relative to UGCAUGU
18 | B18 | 0.264 KA relative to UGCAUGU
19 | B19 | 0.126 KA relative to UGCAUGU
20 | B20 | 0.423 KA relative to UGCAUGU
21 | B21 | 0.428 KA relative to UGCAUGU
